# Assay results reported in PubChem BioAssay (NCATS).
# Records with an inconclusive call do not appear. The source made the active and inactive calls. Calls follow the shape of the full dose curve.
# Target: Estrogen receptor (Homo sapiens) (UniProt P03372)
# Assay: qHTS assay for small molecule agonists of estrogen receptor alpha signaling (AID 588514);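 also: 0% = vehicle only and 100% = reference agonist; nearly all actives have a fitted effect of over 70% in size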
# Conditions: ER-alpha-UAS-bla HEK293, beta-lactamase ratio, 18 h; series mostly up to 76.8 µM; activation: at the top concentration
# Excerpt: NIH Chemical Genomics Center [NCGC]
# U.S. Environmental Protection Agency [EPA]
# National Institutes of Environmental Health Sciences [NIEHS]
# National Toxicology Program [NTP]
# Estrogen receptor alpha (ER-alpha) is an important member of nuclear hormone receptors. ER-alpha plays important role in breast cancer as well as in other women's health issues. The majority of breast cancers is estrogen receptor (ER) positive and depends on estrogen for growth. There is also growing concern for some of environmental chemicals which may contribute the increasing the incidence of breast cancer. Therefore, it is important to understand the effect of environmental chemicals in ER-alpha signaling pathway.
# NCGC Assay Protocol Summary
# Using a beta-lactamase reporter-gene under control of the ER response element, a cell-based assay [ER-alpha-UAS-bla GripTiteTM cell-Based Assay from Invitrogen] was used to measure ER-alpha signaling pathway in agonist mode. ER-alpha-UAS-bla-GripTite HEK 293 cells were used with assay medium containing 2% charcoal/dextran treated FBS, 0.1 mM NEAA and 1 mM sodium pyruvate. Cells were cultured in this assay medium overnight in the flasks before the assay. The assay was performed in clear bottom black Greiner 1536-well plates. 17-beta-estradiol was used as a positive control in the screen. Library compounds were measured for their ability to either stimulate the reporter gene activity. Compounds were screened in a titration series in 1536-well format. […] Data was normalized relative to 17-beta-estradiol control (20 nM, 100%), and DMSO only wells (basal, 0%). Concentration-response titration points for each compound were fitted to the Hill equation yielding concentrations of half-maximal stimulation (EC50) and maximal response (efficacy) values.
# qHTS protocol for ER-alpha beta-lactamase assay in agonist mode
# [Step] [Parameter] [Value] [Description]
# 1. Reagent; 6 uL; 5000 cells/well
# 2. Incubation; 37 C for 4 hrs
# 4. Controls (17-beta-estradiol); 23 nL
# - Dose response, start 1uM, 1:3 dilutions with duplicates
# - Two columns with 20 and 0.5 nM (final) concentration.
# 5. Incubation; 37 C for 18 hrs
# 6. Detection reagent; 1 uL of CCF4-dye
# 7. Incubation; RT for 2 hrs
# 8. Detection; Fluorescence; Envision plate reader or Acumen plate reader
# Sequence of Estrogen receptor (Homo sapiens) (P03372 whole entry, looked up): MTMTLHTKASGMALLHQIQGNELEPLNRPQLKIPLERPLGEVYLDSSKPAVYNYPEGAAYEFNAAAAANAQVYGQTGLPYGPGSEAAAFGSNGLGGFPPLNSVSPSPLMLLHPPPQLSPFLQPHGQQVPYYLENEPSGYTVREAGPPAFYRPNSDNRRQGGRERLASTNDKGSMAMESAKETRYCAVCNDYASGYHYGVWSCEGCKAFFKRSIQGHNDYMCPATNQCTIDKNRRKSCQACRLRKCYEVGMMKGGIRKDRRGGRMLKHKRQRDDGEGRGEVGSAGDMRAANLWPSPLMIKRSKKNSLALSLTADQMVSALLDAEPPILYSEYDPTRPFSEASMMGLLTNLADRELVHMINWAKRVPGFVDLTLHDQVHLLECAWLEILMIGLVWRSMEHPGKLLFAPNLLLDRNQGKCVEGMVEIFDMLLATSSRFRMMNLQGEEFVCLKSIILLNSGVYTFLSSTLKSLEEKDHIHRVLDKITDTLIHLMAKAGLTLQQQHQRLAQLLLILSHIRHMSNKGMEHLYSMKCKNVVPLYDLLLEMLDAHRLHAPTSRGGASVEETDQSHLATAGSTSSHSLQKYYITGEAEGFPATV
Structure (SMILES),activation,Potency
C=C(C)CCl,-0.503% (inactive),–
CCC(Cl)[N+](=O)[O-] (stereo not given),-2.39% (inactive),–
O=[N+]([O-])CCO,-9% (inactive),–
N#CC(Cl)(Cl)Cl,-7.54% (inactive),–
N#CCc1ccccc1,1.69% (inactive),–
Brc1ccc(Oc2ccc(Br)cc2Br)c(Br)c1,0.756% (inactive),–
Nc1c(Br)cc([N+](=O)[O-])cc1[N+](=O)[O-],-8.71% (inactive),–
Nc1ccc(-c2ccc(N)cc2)cc1,0.444% (inactive),–
Cc1cc(-c2cc(C)c(N)c(C)c2)cc(C)c1N,-4.35% (inactive),–
Cl/C=C/Cl,4.13% (inactive),–
CC(C)(COCC1CO1)COCC1CO1 (stereo not given),-1.72% (inactive),–
O=C(O)C(Br)CBr (stereo not given),5.28% (inactive),–
c1ccoc1,-2.4% (inactive),–
C/C=C/CC#N,4.77% (inactive),–
CCCCCOC(=O)c1ccccc1C(=O)OCCCCC,–,inactive
C[N+](=O)[O-],-1.33% (inactive),–
Cc1ccc(N)cc1C,1.35% (inactive),–
C=CCCl,5.7% (inactive),–
ClC(Cl)(Cl)C(Cl)(Cl)Cl,-5.54% (inactive),–
Cc1coc2c1CCC(C)C2 (stereo not given),5.86% (inactive),–

Structure (SMILES),activation,Potency
ClC(Br)Br,-4.51% (inactive),–
NNC(N)=S,-0.876% (inactive),–
Clc1ccc(C(Cl)(Cl)Cl)cc1Cl,-0.772% (inactive),–
C=CC(=O)OCC(C)C,-0.844% (inactive),–
CCCCCCCCCCCCCl,-2.64% (inactive),–
ClCCBr,0.883% (inactive),–
OC[P+](CO)(CO)CO,-6.22% (inactive),–
N#CC(Br)Br,-5.36% (inactive),–
Nc1cc(Cl)ccc1O,4.79% (inactive),–
CC(C)CC(C)N (stereo not given),0.922% (inactive),–
C=C(Cl)CCl,1.03% (inactive),–
C=CCOCC1CO1 (stereo not given),0.785% (inactive),–
CN1CSC(=S)N(C)C1,–,inactive
ClC(Cl)C(Cl)Cl,-3.66% (inactive),–
C1CC2OC2CC1C1CO1 (stereo not given),–,inactive
N#C/C(N)=C(/N)C#N,1.26% (inactive),–
Nc1ccc(-c2ccccc2)cc1,9.03% (inactive),–
CC(Cl)CCl (stereo not given),-0.962% (inactive),–
CN(C)c1ccc(N(C)C)cc1,-3.32% (inactive),–
CN(C)c1ccc(N)cc1,-0.0325% (inactive),–
